Screening data as filed in PubChem BioAssay.
EphB4 ephrin blk = EphB4-ephrin-B2 interaction antagonism; EphB4 LBD / TNYL-RAW-Alexa532 peptide, fluorescence polarization; hit rate 0.15% among 97,000; inhibition, % at 7 µM; P54760;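 active = inhibition above the screen-wide mean inhibition plus 3 SD, cut at about 15% in these data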;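 note: 0% = DMSO wells and 100% = excess unlabeled TNYL-RAW peptide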
Target sequence (P54760 whole entry, looked up, the tested form may be a part): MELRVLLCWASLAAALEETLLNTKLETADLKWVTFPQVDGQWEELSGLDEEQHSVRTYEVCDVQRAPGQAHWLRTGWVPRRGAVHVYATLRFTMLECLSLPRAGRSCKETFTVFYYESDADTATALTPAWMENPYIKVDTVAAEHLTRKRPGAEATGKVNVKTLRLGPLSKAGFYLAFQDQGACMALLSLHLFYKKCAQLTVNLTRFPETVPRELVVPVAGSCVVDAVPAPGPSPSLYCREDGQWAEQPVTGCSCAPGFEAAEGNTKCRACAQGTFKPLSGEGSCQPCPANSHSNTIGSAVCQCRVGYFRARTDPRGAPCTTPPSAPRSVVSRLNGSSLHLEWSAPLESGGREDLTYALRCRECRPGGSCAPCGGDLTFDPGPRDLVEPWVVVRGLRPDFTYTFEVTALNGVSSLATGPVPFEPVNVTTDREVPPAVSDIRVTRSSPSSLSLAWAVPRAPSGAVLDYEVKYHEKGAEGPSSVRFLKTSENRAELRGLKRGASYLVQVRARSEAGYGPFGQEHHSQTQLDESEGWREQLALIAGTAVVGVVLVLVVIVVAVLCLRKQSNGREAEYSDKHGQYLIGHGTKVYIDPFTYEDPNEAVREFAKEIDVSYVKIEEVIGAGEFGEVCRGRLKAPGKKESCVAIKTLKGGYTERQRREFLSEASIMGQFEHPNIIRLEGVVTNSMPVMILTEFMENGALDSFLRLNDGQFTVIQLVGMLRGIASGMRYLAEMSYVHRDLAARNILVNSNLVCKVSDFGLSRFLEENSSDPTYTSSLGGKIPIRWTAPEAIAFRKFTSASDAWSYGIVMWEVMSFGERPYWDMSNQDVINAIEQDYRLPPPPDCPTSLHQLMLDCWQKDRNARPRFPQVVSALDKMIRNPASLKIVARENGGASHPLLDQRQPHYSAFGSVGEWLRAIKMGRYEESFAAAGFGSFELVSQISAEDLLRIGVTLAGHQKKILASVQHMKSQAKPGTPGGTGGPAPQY
CYP2C19 activ = activators of human cytochrome P450 2C19 | P33261 | AID 1025 | recombinant CYP2C19, luciferin-H EGE luminescence; stronger effect = higher value; 0 = fully inhibited enzyme, 1 = untreated enzyme | 96,000 tested, under 10 active | activation factor at 5 µM;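 active = activation factor of at least 2 at 5 µM in the primary screen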;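 note: 0 = wells with 2.5 mM tranylcypromine and 1 = vehicle-only wells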
CYP2C9 inh = human CYP2C9 inhibition. P11712. CYP2C9 Supersomes, luciferin-H conversion, luminescence. inhibition, % at 5 µM. hit rate 20% among 96,000;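 active = blocking of liver enzyme CYP2C9 beyond about 50% at 5 µM, limit read from the data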
CYP2C9 activ = activators of human CYP2C9; hit rate 1.4% among 96,000; P11712; activation factor at 5 µM; recombinant CYP2C9, luciferin-H conversion, luminescence; stronger effect = higher value; factor 1 = untreated enzyme, 0 = blocked;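 active = activation factor of 2 or more for CYP2C9 at a 5 µM dose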;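 note: 0 = sulfaphenazole-blocked wells and 1 = vehicle-only wells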
CYP2C19 inhib = inhibitors of human CYP2C19; P33261; CYP2C19 Supersomes, luciferin-H EGE luminescence, 30 min; inhibition, % at 5 µM; hit rate 21% among 96,000; AID 778;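 active = CYP2C19 inhibition above a set limit at 5 µM in the primary screen, cut at about 50% in these data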;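 note: plate controls were negative control wells for no effect and 2.5 mM tranylcypromine positive control for full effect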
* = called active by the depositor; x = no result given. Shown are actives, neighbours in structure and some others; about 27% of the full set was active somewhere.

SMILES	EphB4 ephrin blk	CYP2C19 activ	CYP2C9 inh	CYP2C9 activ	CYP2C19 inhib
CC1(C)CC(=O)c2cc(C(=O)O)c(=O)n(-c3ccccc3)c2C1	0	1.2	-19	1.2	-16
Cc1c(CCO)c(=O)[nH]n1C(=O)c1ccc(F)cc1	3	0.7	74*	0.3	28
CCOC(=O)c1[nH]c(C)c(C(=O)C(C)C)c1C	-6	0.5	14	0.9	51*
Cc1noc(C)c1COc1ccc(C(=O)OCC(=O)N2CC3(C)CC2CC(C)(C)C3)cc1 (configuration not stated)	-2	0.4	53*	0.5	64*
CC(c1nnc(SCC(=O)NC(=O)NCc2ccco2)n1-c1ccc(Cl)cc1)N(C)C (configuration not stated)	2	0.8	21	0.8	17
CCOC(=O)c1c(C)oc2c1cc(O)c1ccccc12	-4	0.7	73*	0.3	33
CCOc1ccc(N2CC(C(=O)Nc3ccccc3N3CCOCC3)CC2=O)cc1 (configuration not stated)	1	0.6	85*	0.2	41
COc1cccc(NC(=O)c2ccccc2NS(C)(=O)=O)c1	-4	0.9	65*	0.3	9
CCCc1cc(C(=O)NCc2ccc(OC)cc2)no1	3	0.3	19	0.8	65*
O=C(Nc1ccccc1)/C(=C\c1ccc2c(c1)OCO2)NC(=O)c1ccco1	-8	x	x	x	x
CCc1ccc(CN(C)CCc2ccccn2)cc1	-7	0.1	21	0.8	89*
CC(c1ccccc1)n1c(-c2ccncc2)n[nH]c1=S (configuration not stated)	3	0.2	65*	0.3	78*
CC(C)C(CC(=O)NCc1ccco1)c1ccco1 (configuration not stated)	-1	0.8	24	0.8	17
COc1ccc(-c2cc(C(F)(F)F)nc(SCC(=O)NCc3cccs3)n2)cc1	-8	1.1	40	0.6	-12
CCN(C(=O)COC(=O)c1cnc(C)cn1)C1CCCCC1	-9	0.9	-10	1.1	9
CN(C(=O)c1coc(=O)c2ccccc12)c1ccc(F)cc1	4	0.8	59*	0.4	25
NNC(=O)CCc1c[nH]c2ccccc12	3	x	x	x	x
COCCNC(=O)Cn1nc(C(F)(F)F)c(Cl)c1C	-4	0.6	19	0.8	40
Cc1ccc(C2C(=O)N(C3CCCC3)CC(=O)N2C2CCCCC2)cc1 (configuration not stated)	0	0.8	21	0.8	17
N#CC1=C(N)C(C#N)(C#N)C(c2cccnc2)C2CC(c3ccccc3)CC=C12 (configuration not stated)	-4	0.8	64*	0.4	20
Cc1[nH]nc2c1/C(=N/O)CC(c1ccccc1)C2 (configuration not stated)	3	0.3	45	0.6	74*
COc1ccc(-c2cc3nc(C4CCN(C(=O)OC(C)(C)C)CC4)c(C(=O)O)cn3n2)cc1	2	1.1	75*	0.2	-5
CN(C(=O)c1ccc(S(=O)(=O)NC2CCCC2)cc1)C1CCCCC1	-6	0.9	13	0.9	12
Cc1ccc(-c2cc(C(F)F)n3ncc(C(=O)Nc4ccc(S(=O)(=O)Nc5ccccc5C)cc4)c3n2)cc1	3	0.9	82*	0.2	6
COc1cc2c(cc1NC(=O)CSc1nc3ccccc3[nH]1)oc1ccccc12	-5	0.8	41	0.6	21
SMILES	EphB4 ephrin blk	CYP2C19 activ	CYP2C9 inh	CYP2C9 activ	CYP2C19 inhib
Cc1ccc(NC2OC(CO)C(O)C(O)C2O)cc1 (configuration not stated)	0	0.7	12	0.9	26
COC(=O)CSc1nnc2c(C)cc3cc4c(cc3n12)OCCO4	x	1.1	-9	1.1	-6
Cc1cc2c(cc1C)-c1nnnn1C(C)(C)C2	11	0.4	4	1	59*
CCCCn1c(SCC(=O)N2CCC(C)CC2)nc2ccsc2c1=O	9	0.8	32	0.7	24
COc1ccc(CNC(=O)C2CCNCC2)cc1	2	1	-16	1.2	2
Cc1cc(C)c2cc(CN(Cc3nnnn3C3CCCCC3)CC3CCCO3)c(=O)[nH]c2c1 (configuration not stated)	3	0.1	55*	0.4	86*
Cc1ccc(-c2nc(N/N=C/c3cccnc3)c3ccccc3n2)cc1	1	0	82*	0.2	96*
COc1ccc2cc(CN(Cc3cccs3)Cc3nnnn3Cc3ccccc3)c(=O)[nH]c2c1	-10	x	x	x	x
CS(=O)(=O)N1CCN(c2ccccc2NC(=O)Cc2ccc(Cl)cc2)CC1	-2	0.9	32	0.7	14
COC(=O)C(C#N)C(c1cccnc1)c1c(C)[nH][nH]c1=O (configuration not stated)	2	0.9	-8	1.1	10
Cc1cc(C(=O)OCC(=O)Nc2ccc(F)cc2F)c(C)o1	0	0.4	27	0.7	56*
COc1cccc(NC(=O)CSc2ccccn2)c1	3	0.5	12	0.9	48
COc1cccc(C2=CC(c3ccc(OC)c(OC)c3OC)n3nnnc3N2)c1 (configuration not stated)	x	0.5	81*	0.2	52*
CCOc1ccc(N2C(=O)CC(N3CCC(NC(=O)Nc4ccccc4)CC3)C2=O)cc1 (configuration not stated)	5	0.1	59*	0.4	90*
CN1CCc2nc(SCc3ccc(Cl)cc3)c(C#N)c(-c3cccs3)c2C1	-3	x	x	x	x
COc1ccc(-n2cnnc2SCc2cnc(-c3ccccc3)s2)cc1	1	0.3	25	0.8	66*
COC(=O)c1ccc(Cl)c(NC(=O)CN(c2ccc(OC)cc2)S(=O)(=O)c2ccccc2)c1	-7	x	x	x	x
CCSc1sccc1C1C(C#N)=C(N)N(c2cccnc2)C2=C1C(=O)CCC2 (configuration not stated)	1	0.6	43	0.6	45
COc1cc(C2Nc3cc(Cl)c(S(N)(=O)=O)cc3S(=O)(=O)N2)ccc1OCc1ccccc1 (configuration not stated)	-5	0.3	70*	0.3	66*
O=S(=O)(Nc1ccc(N2CCOCC2)cc1)c1cccs1	-10	0.1	46	0.5	90*
CCOc1ccc(-n2c(SCc3ccc(C#N)cc3)nnc2-c2cccnc2)cc1	4	0.7	23	0.8	30
Brc1ccc(Oc2nsnc2N2CCOCC2)cc1	1	0.1	24	0.8	89*
O=C(NC1CCS(=O)(=O)C1)N1CCCCC1 (configuration not stated)	1	1	2	1	-2
CSc1ncccc1C(=O)OCC(=O)Nc1cc(C(F)(F)F)ccc1N1CCOCC1	3	0.6	51*	0.5	38
CCOc1ccc(-n2c(COc3ccccc3)nnc2SCC(N)=O)cc1	4	0.2	37	0.6	76*
NS(=O)(=O)c1ccc(NC(=O)C2COc3ccccc3O2)cc1 (configuration not stated)	1	0.9	16	0.8	14
Cc1ccc(C(=O)CCNc2ccc(Br)cc2)o1	2	0.1	27	0.7	91*
CC(=O)NC1C(=O)SC1(C)C (configuration not stated)	1	1.1	-4	1	-7
